Data as given in PubChem BioAssay (Tox21).
Results filed as inconclusive are left out. Calls of active or inactive are those of the source. Calls come from the whole dose curve; as a rule, active = well fitted cell-killing curve with a large enough effect in the repeat runs; inconclusive = weak or mixed curves, or effect the other way; inactive = flat fitted curve, though single readings scatter.

experiment: qHTS assay to identify small molecule agonists of the constitutive androstane receptor (CAR) signaling pathway - cell viability counter screen (AID 1224836); details: HepG2-CYP2B6-hCAR viability, CellTiter-Fluor, 23 h, PK11195 added to every well; series mostly up to 92.4 µM; viability change, negative = cytotoxic: at the top concentration; note: nearly all actives have a fitted effect of over 45% in size
Source text: U.S. Tox21 Program National Center for Advancing Translational Sciences [NCATS] NIH Chemical Genomics Center [NCGC] U.S. Environmental Protection Agency [EPA] National Institutes of Environmental Health Sciences [NIEHS] National Toxicology Program [NTP] U.S. Food and Drug Administration [FDA] Tox21 Assay Overview: The constitutive androstane receptor (CAR) is a nuclear receptor which regulates multiple drug metabolizing enzymes (DMEs) and transporters. Activating CAR will generally increase the transcription and subsequent translation of CYP2B6 and CYP3A4. These two DMEs represent about 50% of the drug metabolizing potential in the body. […] Recently, there have also been studies performed indicating CARs role in energy metabolism and cancer therapy. Therefore, inducing CARs activity could have a potential effect on diabetes and cancer. Identifying environmental toxins and compounds which modulate CAR, through the use of the Tox21 10K compound collection, will be an important step in determining the toxicity and potential therapeutic effects these factors will have on the human body. To differentiate true CAR agonists from cytotoxic substances, the assay is multiplexed with a cell viability assay.
Tox21 Assay Protocol Summary: A double-stable (hCAR and CYP2B6-2.2kb) transfected cell line, derived from human hepatoma (HepG2) cells, was utilized for the duration of the quantitative high-throughput screens. The HepG2-CYP2B6-hCAR cells were dispensed at 2500 cells/4 uL/well in 1536-well white solid bottom plates using a Multidrop Combi. After the assay plates were incubated at 37 C/5% CO2 for 4 hrs, 23 nL of compounds at 15 concentrations (from 5-48 columns) or positive control (from 1 to 4 columns) were transferred to the assay plates using a Pintool station. One uL of PK11195 (final concentration = 0.75 uM) was added, using a Flying Reagent Dispenser, inside each well. After a 23 hr incubation period at 37 C/5% CO2, 1 uL of CellTiter-Fluor reagent was added into each well of the assay plates using a Flying Reagent Dispenser. The fluorescence intensity in the plates was then measured using a ViewLux plate reader.
% is set by controls: 0 for no effect and ±100 for the full control effect; potency is the fitted concentration of half-maximal effect.

Compound	viability change, negative = cytotoxic	Potency
Cc1ccccn1	-6% (inactive)	
CC(C)CCCC(C)CCO (stereo not given)	-3.4% (inactive)	
CCN(CCO)CCCC(C)Nc1ccnc2cc(Cl)ccc12 (stereo not given)	-11% [at 8.39 µM] (inactive)	
CC1(C)CCC(C)(C)c2cc(NC(=O)c3ccc(C(=O)O)cc3)ccc21	-0.752% [at 42.5 µM] (inactive)	
C#CCOC(=O)[C@@H](C)Oc1ccc(Oc2ncc(Cl)cc2F)cc1	4.4% (inactive)	
CCCCCCCCCCCCC(=O)O	2.4% (inactive)	
NC1CCN(c2nc3c(cc2F)c(=O)c(C(=O)O)cn3-c2ccc(F)cc2F)C1 (stereo not given)	-8.4% [at 42.5 µM] (inactive)	
NC[C@H]1O[C@H](O[C@H]2[C@H](O)[C@@H](O[C@H]3O[C@H](CO)[C@@H](O)[C@H](N)[C@H]3O)[C@H](N)C[C@@H]2N)[C@H](O)[C@@H](O)[C@@H]1O	-3.02% [at 8.39 µM] (inactive)	
CCCCCCCCC(CO)CCCCCC (stereo not given)	1.53% (inactive)	
O=c1[nH]cnc2ccccc12	8.19% (inactive)	
O=C(Cl)c1ccc([N+](=O)[O-])cc1	2.2% (inactive)	
CCCCCCc1ccc(N)cc1	-0.508% (inactive)	
NCCCN(CCO)CCO	-3.04% (inactive)	
C=CCCCCCC	0.607% (inactive)	
Cc1ccc(C)o1	-2.45% (inactive)	
O=C(C(=O)c1ccc(Br)cc1)c1ccc(Br)cc1	3.05% [at 19 µM] (inactive)	
O=C(O)Cc1cc(I)c(Oc2ccc(O)c(I)c2)c(I)c1	-3.45% (inactive)	
O=S1(=O)c2cccc3cccc(c23)N1CCCN1CCN(c2ccc(F)cc2)CC1	1.12% [at 42.5 µM] (inactive)	
c1ccc(CNCc2ccccc2)cc1	1.08% (inactive)	
CCCCCOC(=O)COc1cc(N2C(=O)C3=C(CCCC3)C2=O)c(F)cc1Cl	-1.9% (inactive)	

Compound	viability change, negative = cytotoxic	Potency
Cc1occc1S	-5.69% (inactive)	
CC1=CC(=O)/C(=C(/C)O)C(=O)O1	0.215% (inactive)	
O=C(O)/C=C/c1cnc[nH]1	2.49% (inactive)	
CC(=O)OC/C=C/c1ccccc1	-6.56% (inactive)	
NCc1ccccc1	2.65% (inactive)	
O=C(O)[C@@H]1[C@H]2C[C@H]3c4[nH]c5ccccc5c4CCN3C[C@@H]2CC[C@@H]1O	4.14% [at 42.5 µM] (inactive)	
Nc1ccc(C(=O)Nc2ccccc2N)cc1	-16.9% [at 42.5 µM] (inactive)	
CC(C)(C)c1cc(CCC(=O)OCC(COC(=O)CCc2cc(C(C)(C)C)c(O)c(C(C)(C)C)c2)(COC(=O)CCc2cc(C(C)(C)C)c(O)c(C(C)(C)C)c2)COC(=O)CCc2cc(C(C)(C)C)c(O)c(C(C)(C)C)c2)cc(C(C)(C)C)c1O	0.938% [at 42.5 µM] (inactive)	
Nc1nc(N)c2nc(CNc3ccc(C(=O)N[C@@H](CCC(=O)O)C(=O)O)cc3)cnc2n1	-4.9% (inactive)	
Cc1ccc(C(=O)C(C)CN2CCCCC2)cc1 (stereo not given)	-0.722% [at 42.5 µM] (inactive)	
O=[N+]([O-])c1cc[n+]([O-])cc1		30.6 µM (active)
CCCCCCCCCO	-17.8% (inactive)	
CC(C(=O)O)c1ccc(-c2ccccc2)c(F)c1 (stereo not given)	5.36% (inactive)	
CCN(CC)CCc1nc(-c2ccccc2)no1	4.83% [at 42.5 µM] (inactive)	
CCCCc1cc2ccccc2c(OCCN(C)C)n1	-7.85% [at 42.5 µM] (inactive)	
CCCC(=O)OCC	0.467% (inactive)	
CC(C)(C)c1ccc(S)cc1	2.44% (inactive)	
O=C(Cl)c1c(Cl)cccc1Cl	-0.0699% (inactive)	
Cc1ccc(O)c([C@H](CCN(C(C)C)C(C)C)c2ccccc2)c1	-14.1% [at 42.5 µM] (inactive)	
Cc1cc(CC(=O)O)c(C)n1-c1ccc(Cl)cc1	-19.3% [at 42.5 µM] (inactive)	
